Experiment [1] in a line: VALA_TUBHUV_Antagonist_TubuleLength: VALA Sciences human Umbilical Vein Endothelial Tubule Formation (TUBHUV) Antagonism Assay (AID 2284325; active means hit-call score of the fitted dose curve at least 0.9, where 1 is the maximum). A digest of the protocol: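 Tubule length was imaged via CD31 immunofluorescence after a further 3-day compound exposure in 10 ng/ml VEGF, following 3-day pre-culture of HUVEC with HDF at 1:3. Vehicle 0.1% DMSO; suramin (100 uM) inhibition control.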

Experiment [2] is described as follows: VALA_TUBIPS_Antagonist_CellCount: Viability Assessment in the VALA Sciences human iPS-derived Endothelial Tubule Formation (TUBIPS) Antagonism Assay (AID 2284335; active means hit-call score of the fitted dose curve at least 0.9, where 1 is the maximum).
Experiment [3] in a line: VALA_TUBIPS_Agonist_CellCount: Viability Assessment in the VALA Sciences human iPS-derived Endothelial Tubule Formation (TUBIPS) Agonism Assay (AID 2284338; active means hit-call score of the fitted dose curve at least 0.9, where 1 is the maximum).
For another experiment, the system named is SERPINA7 (gene 6906). In words: CCTE_GLTED_hTBG: CCTE's human Thyroxine-binding Globulin (TBG) Inhibition Assay, Great Lakes Toxicology and Ecology Division (GLTED) Lab (AID 2284343; active means hit-call score of the fitted dose curve at least 0.9, where 1 is the maximum;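 further: active chemicals lower fluorescence versus DMSO baseline by displacing probe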). In outline:
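Cell-free displacement of the fluorescent probe ANSA from human thyroxine-binding globulin after 2 h exposure. Read-out at ex 380/em 475 nm; DMSO baseline.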

A further experiment has as its system TTR (gene 7276). Kind of experiment: CCTE_GLTED_hTTR_0.5uM: CCTE's human Transthyretin (hTTR) Inhibition Assay, with 0.5uM TTR, Great Lakes Toxicology and Ecology Division (GLTED) Lab (AID 2284320). In outline: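 Probe (ANSA) displacement from 0.5 uM human transthyretin was followed by fluorescence (ex 380, em 475) after a 2 h incubation with chemical. Activity was scored as signal loss and fitted positively relative to DMSO.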

Experiment [4] can be described thus: IUF_NPC1_cytotoxicity_72hr: Cytotoxicity Assessment at 72 hours in the Leibniz Research Institute for Environmental Medicine (IUF) Neural Progenitor Cell Proliferation Assay (NPC1) (AID 2284332; active means hit-call score of the fitted dose curve at least 0.9, where 1 is the maximum;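 further: rising LDH signal means more cytotoxicity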). In outline:
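Cytotoxicity by LDH membrane-integrity assay on medium supernatants, fluorescence via resazurin reduction, after 3-day single exposure of primary hNPC spheres at 37C, pH 7.2-7.6 with growth factors. Fitted upward against baseline.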

Experiment [5] is described as follows: CCTE_Mundy_HCI_iCellGluta_NOG_NeuronCount: CCTE's Neurite Outgrowth Assay in iCellGluta cells for Neuron Count, Mundy Lab (AID 2284340; active means hit-call score of the fitted dose curve at least 0.9, where 1 is the maximum;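 further: cells fixed about 48 h after compound addition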). In outline:
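Neuron count read by automated high-content imaging of Hoechst 33342 and betaIII-tubulin/Alexa Fluor-488 labelling in human iPSC glutamatergic neurons. Activity fitted relative to DMSO.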

Experiment [6] is described as follows: CCTE_Mundy_HCI_iCellGluta_NOG_NeuriteCount: CCTE's Neurite Outgrowth Assay in iCellGluta cells for Neurite Count, Mundy Lab (AID 2284342; active means hit-call score of the fitted dose curve at least 0.9, where 1 is the maximum;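 further: chemical exposure about 48 hours starting 2 hours after plating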).
Experiment [7] can be described thus: Tanguay_ZF_120hpf_MO24: Oregon State University Tanguay Lab 24 Hour Post-fertilization zebrafish Assay for Mortality (AID 2284389). In outline: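 Embryo death at 24 hpf was recorded as present or absent in Tropical 5D zebrafish, dechorionated at 4 hpf and dosed statically from 6 hpf (28C, 0.64% DMSO); 5 uM trimethyltin chloride served as positive control.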
Experiment [8] is described as follows: Tanguay_ZF_120hpf_DP24: Oregon State University Tanguay Lab 24 Hour Post-fertilization zebrafish Assay for Delayed Development (AID 2284390). A digest of the protocol:
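Scored at 24 hpf as a binary present/absent call of delayed development by brightfield, with dead embryos not assessed. Embryos (5D wild type, chorion removed with pronase at 4 hpf) dosed statically from 6 hpf at 28 C in 0.64% DMSO.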

Experiment [9] in a line: Tanguay_ZF_120hpf_CRAN: Oregon State University Tanguay Lab 120 Hour Post-fertilization zebrafish Assay for Craniofacial Malformation (AID 2284397). A digest of the protocol:
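Scoring of craniofacial malformation as a binary endpoint was done at 120 hpf by brightfield microscopy and was not done in dead embryos. Exposure was static, starting at 6 hpf, in dechorionated wild-type embryos held singly at 28C with 0.64% DMSO final.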

Experiment [10] can be described thus: Tanguay_ZF_120hpf_AXIS: Oregon State University Tanguay Lab 120 Hour Post-fertilization zebrafish Assay for Axial Malformation (AID 2284398). A digest of the protocol: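 Scoring was binary (present or absent) for body-axis defects, judged by brightfield imaging at 120 hpf in surviving larvae. Exposure was static at 28C from 6 hpf in chorion-free 5D wild-type embryos, with 0.64% DMSO vehicle.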

Experiment [11] can be described thus: Tanguay_ZF_120hpf_MORT: Oregon State University Tanguay Lab 120 Hour Post-fertilization zebrafish Assay for Mortality (AID 2284399). A digest of the protocol: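 Mortality, recorded present/absent via brightfield imaging at 24 and 120 hpf, in 5D zebrafish embryos exposed statically from 6 hpf after pronase chorion removal. Exposure at 28C, 0.64% DMSO vehicle, DMSO baseline.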

Experiment [12] is described as follows: CCTE_Deisenroth_H295R-HTRF_384WELL_ESTRADIOL: CCTE's H295R-HTRF Assay Evaluation of Estradiol Concentration, Deisenroth Lab (AID 2284361). To be noted: actives raise or lower the signal. A digest of the protocol: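 Estradiol secreted into medium by H295R adrenocortical cells, quantified by HTRF after 48 h dosing over a nine-point 0.001 - 100 uM final range; gain or loss versus DMSO. Parallel ATP-luminescence viability readout; n=5 experiments.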
A general note: TR-FRET usually uses a lanthanide donor and a delayed reading to cut background.

Experiment [13] in a line: CCTE_Deisenroth_H295R-HTRF_384WELL_TESTOSTERONE: CCTE's H295R-HTRF Assay Evaluation of Testosterone Concentration, Deisenroth Lab (AID 2284373). The settings on record: actives raise or lower the signal. A digest of the protocol: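 Secreted testosterone was quantified by HTRF immunoassay of medium from human adrenocortical H295R cells after 48 h chemical exposure at 0.001–100 uM final. Gain or loss was fitted against DMSO. ATP-based viability was read on matched wells, five experimental replicates.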

The nature of experiment [14]: CCTE_Deisenroth_H295R-HTRF_384WELL_CTOX: Cytotoxicity Assessment in CCTE's H295R-HTRF Assay, Deisenroth Lab (AID 2284380; active means hit-call score of the fitted dose curve at least 0.9, where 1 is the maximum). A digest of the protocol:
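Luminescent ATP viability readout (CellTiter-Glo 2.0), multiplexed on plates used for hormone sampling, after 48 h chemical exposure. Human H295R cells; final concentrations 0.001–100 uM in nine steps, technical triplicates, five experiments; DMSO baseline.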

Experiment [15] can be described thus: VALA_MIGHUV1_ScratchOnly_WoundArea: VALA Sciences human Umbilical Vein Endothelial Cell Migration (MIGHUV) Assay, Area of Scratch Wound Inhibited Recovery (AID 2284336; active means hit-call score of the fitted dose curve at least 0.9, where 1 is the maximum). In outline:
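Wound area remaining after 24 h recovery imaged by Hoechst nuclear fluorescence in scratched HUVEC cultures, chemicals added within 30 min of scratching across a 6-point series. Gain of signal fitted against 0.1% DMSO; cytochalasin D positive control.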

Experiment [16] can be described thus: CCTE_Deisenroth_5AR_NBTE_acceptor: CCTE's 5alpha-reductase NanoBRET Target Engagement Assay - Autofluorescence Screen, Deisenroth Lab (AID 2284321).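 Further: compound fluorescence in the acceptor channel under 460 nm excitation flags autofluorescence artifacts.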 The settings on record: actives raise or lower the signal. In outline: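 Chemicals diluted to a nominal 100 uM in DMSO were scanned at 460 nm excitation. Samples were read in three independent runs (n=3). Gain or loss of acceptor signal was fitted relative to DMSO.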
A general note: In BRET a luciferase serves as donor, and the signal depends on an acceptor being close.

The next experiment relates to SRD5A2 (gene 6716). Kind of experiment: CCTE_Deisenroth_5AR_NBTE_ratio: CCTE's 5alpha-reductase NanoBRET Target Engagement Assay - Ratio, Deisenroth Lab (AID 2284322). The settings on record: actives raise or lower the signal. A digest of the protocol: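 HEK293T cells transiently expressing an SRD5A2-NanoLuc fusion (20 h post-transfection) were exposed to test chemical (10 nM - 29.9 uM, 8 points) for 3 h, then testosterone tracer for a further 2 h. Acceptor/donor BRET ratio was fitted bidirectionally against DMSO baseline.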

Where “and” joins values, the source holds several entries; their conditions need not be identical. Equal entries are not always repeated. Inconclusive results are not listed. Some structures have more than one record in an assay (separate samples or runs), and their calls can disagree. Calls of active or inactive are those of the source. How the source made its calls, unless noted: active means hit-call score of the fitted dose curve at least 0.9, where 1 is the maximum; inactive means score below 0.9.

Regarding `Oc1cc(Cl)ccc1Oc1ccc(Cl)cc1Cl`, the molecule was classed as inactive in experiment [1]. In addition, the AC50 in [2] is 0.00562 µM (active); in experiment [3], 7.53 µM (active); with SERPINA7 (gene 6906), 0.154 µM (active).

In the case of `CCN(CC)C(=O)SCc1ccc(Cl)cc1`, in the experiment with SERPINA7 (gene 6906), the AC50 is 22.4 µM (active).

In the case of `O=C(O)C(F)(F)C(F)(F)C(F)(F)C(F)(F)C(F)(F)C(F)(F)C(F)(F)F`, the AC50 in the experiment with TTR (gene 7276) was 450 nM (active) [middle of 4 runs]. For the same molecule, the molecule was classed as inactive in experiment [4], in [5], in [6], in experiment [7], in [8] and in [9]. Moreover, the outcome in [10] and in experiment [11] was inactive.

Turning to `COP(=O)(OC)OC=C(Cl)Cl`, the molecule was classed as inactive in [4] and in experiment [5]. Moreover, the half-maximal activity concentration (AC50) in experiment [6] is 49 µM (active).

For `CC(C)(C)C(O)C(Oc1ccc(Cl)cc1)n1cncn1` (stereo unspecified), the call in experiment [12], in experiment [13] and in experiment [14] was inactive.

For the molecule `Clc1ccccc1-c1nnc(-c2ccccc2Cl)nn1`, in the experiment on SERPINA7 (gene 6906), the AC50 is 0.23 µM (active).

Turning to `CC(C)N(C(=O)COc1nnc(C(F)(F)F)s1)c1ccc(F)cc1`, the result in experiment [4], in experiment [5] and in experiment [6] was inactive.

On to `O=S(=O)(O)C(F)(F)C(F)(F)C(F)(F)C(F)(F)C(F)(F)C(F)(F)C(F)(F)C(F)(F)F`, for which the AC50 is 489 nM (active) and 455 nM (active) in the experiment with TTR (gene 7276); 3.31 µM (active) in [4]; 32.7 µM (active) and 91 µM (active) in [9]; 37.8 µM (active) in experiment [10]; 22.5 µM (active) in [11]. Moreover, the result in experiment [4], in experiment [2], in experiment [15], in experiment [3], in experiment [5] and in [6] was inactive. Further, the result in experiment [7], in experiment [8], in experiment [10] and in [11] was inactive.

For `O=[N+]([O-])/N=C1\NCCN1Cc1ccc(Cl)nc1`, the result (in experiment [16]; in the experiment with SRD5A2 (gene 6716); in [4]; in experiment [5]; in [6]) was inactive.

In the case of `CCCN(CCC)c1c([N+](=O)[O-])cc(C(F)(F)F)cc1[N+](=O)[O-]`, the call (in [16]; in the experiment on SRD5A2 (gene 6716)) was inactive. The concentration at half-maximal activity (AC50) in the experiment on SERPINA7 (gene 6906) is 5.16 µM (active).

On to `COP(=S)(OC)Oc1ccc([N+](=O)[O-])cc1`, for which the molecule was called inactive in experiment [4] and in experiment [5]. Moreover, the AC50 in [6] is 23.4 µM (active).

On to `C#CCN1C(=O)COc2cc(F)c(N3C(=O)C4=C(CCCC4)C3=O)cc21`, for which the AC50 with SERPINA7 (gene 6906) is 8.38 µM (active).

Usually AC50 stands for the concentration giving half of the maximal activity seen.

Values taken from PubChem BioAssay (EPA / NIEHS).
